Screens as filed in PubChem.
Hits are enriched below; roughly 2.5% of the tested compounds scored in any of these assays.
aSyn yeast inh = alpha-synuclein toxicity inhibition in yeast. AID 652106. Yeast expressing alpha-synuclein, growth rescue, BacTiter-Glo, 24 h. hit rate 0.14% among 370,000. Potency, µM (doses to about 46.1 µM), without a hit: top-dose growth rescue (activation), usual class: activators; note: potency is the fitted concentration of half-maximal effect; % of control where 0% means no effect; nearly all actives have a fitted effect of over 65% in size
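Rescue of yeast growth: cells expressing toxic alpha-synuclein, induced in galactose at OD600 0.02, incubated with compound 24 h at 30 C. ATP luminescence quantified growth; inhibitors of toxicity appear as activators.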
pAkt inh = inhibitors of Akt phosphorylation | Neuro2A IGF-stimulated pAkt S473 HTRF, 20 min; hits give low values | hit rate 0.32% among 360,000 | AID 651550 | activity change, % for hits at 50 µM; in the data active = activity change below about -80%; inconclusive = mostly about -51% to -80%; note: % is set by controls: 0 for no effect and ±100 for the full control effect
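Neuro2A cells (4,500/well, DMEM with 0.5% FBS) were treated with compound at a single 50 µM final concentration, stimulated with 6 nM IGF for 20 min at 37 °C, and lysed. Phospho-Akt Ser473 was read by HTRF as 665/615 ratio ×10^4.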
Mito fusion yeast = blocks mitochondrial division or promotes mitochondrial fusion. Potency, µM (highest dose often 46.1 µM), for inactives: at the highest dose growth rescue (activation), most hits filed as activators. S. cerevisiae fusion-defective mutant growth rescue, CellTiterGlo 48 h. AID 485298. hit rate 0.23% among 320,000; note: potency is the fitted concentration of half-maximal effect; % of control where 0% means no effect; nearly all actives have a fitted effect of over 45% in size
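Yeast fusion mutant, YPEG (non-fermentable carbon), compound, 48 h at 37C non-permissive; CellTiterGlo added, 10 min RT, luminescence read. Rescued growth = division inhibition.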
Anesthetic bind = candidate novel general anesthetic via apoferritin binding; P02791; apoferritin/1-aminoanthracene competitive binding, fluorescence; Potency, µM (doses to about 77.5 µM), for inactives: at the top dose activity change, negative = displacement, most hits filed as inhibitors; hit rate 0.074% among 350,000; AID 485281; note: potency is the fitted concentration of half-maximal effect; % is set by controls: 0 for no effect and ±100 for the full control effect; nearly all actives have a fitted effect of over 20% in size
Target sequence (P02791 2-175 limits assumed): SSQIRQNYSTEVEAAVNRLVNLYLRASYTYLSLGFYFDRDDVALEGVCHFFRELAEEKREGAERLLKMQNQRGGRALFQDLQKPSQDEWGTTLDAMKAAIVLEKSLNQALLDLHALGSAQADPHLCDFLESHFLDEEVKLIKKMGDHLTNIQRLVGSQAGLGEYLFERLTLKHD
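Probe: 1-aminoanthracene (50% saturated, PBS). Protein: horse-spleen apoferritin, 10 uM. Incubation: 10 min, room temperature. Detection: 380 nm excitation, 535 nm emission. Analysis: normalized response, four-parameter Hill.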
TDP43 rescue = inhibitors of TDP-43 toxicity in yeast; TDP-43 expressing yeast growth rescue, BacTiter-Glo, 24 h; Potency, µM (titrated, usually from 46.1 µM), for the others: top-dose growth rescue (activation), usual class: activators; hit rate 1.8% among 410,000; AID 652104; note: potency is the fitted concentration of half-maximal effect; % of control where 0% means no effect; nearly all actives have a fitted effect of over 50% in size
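Readout is BacTiter-Glo luminescence of cell growth, so inhibitors register as activators. TDP-43-expressing yeast at OD600=0.02 in galactose medium, after raffinose pregrowth to mid-log, were incubated with compound for 24 hr at 30 deg C.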
CCT modulator = cytosolic chaperonin activity modulation. purified chaperonin ATPase assay, HTRF ADP detection, 30 min. activity change, % (concentration not given with the values), hits read low. hit rate 0.3% among 360,000. AID 651819; in the data active = activity change below about -30%; note: % is set by controls: 0 for no effect and ±100 for the full control effect
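First, chaperonin was dispensed at 40 nM or 20 nM final depending on batch activity. Next, compounds were pinned at 76 uM and ATP added at 10 uM. After 30 min at 37 °C, ADP detection reagents ran 30 min at ambient temperature.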
An asterisk follows results filed as active. Unless noted, calls come from the whole dose curve; as a rule, active = well fitted curve in the direction sought with a large enough effect; inconclusive = small, poorly fitted or top-dose-only effect, or another doubt; inactive = no such curve, though single readings can be large; an effect the other way counts as inactive or inconclusive.

`O=C(Nc1nc(-c2ccccn2)cs1)c1ncc(Cl)c(Cl)c1Cl` gave aSyn yeast inh 7.9µM*, pAkt inh inactive, Mito fusion yeast -2%, Anesthetic bind inconclusive, TDP43 rescue 3.5µM* and CCT modulator -3.
For COc1ccc(N2CCN(S(=O)(=O)CCNC(=O)Cc3ccc(Cl)cc3)CC2)cc1 the results were Anesthetic bind 2% and TDP43 rescue 20%.
Screening CCOc1ccc(C2=CC(=O)C[C@H](c3ccc(OC)cc3)C2)cc1 returned aSyn yeast inh 12%, pAkt inh inactive, Mito fusion yeast inconclusive, TDP43 rescue 13µM* and CCT modulator -6.
O=C(CSc1nc2c([nH]c3ccccc32)c(=O)n1-c1ccccc1)N1CCCC1 was read as Anesthetic bind 3% and TDP43 rescue 6%.
Screening COc1ccc(/C=N/N2CCOCC2)cc1COc1ccc(F)cc1 returned aSyn yeast inh 3%, pAkt inh inactive, Mito fusion yeast 17%, Anesthetic bind -9%, TDP43 rescue inconclusive and CCT modulator 1.
Cc1ccc(-c2nnc(N3CCN(C(=O)c4cccs4)CC3)c3ccccc23)cc1 was read as aSyn yeast inh 0%, pAkt inh inactive, Mito fusion yeast 11%, Anesthetic bind -6%, TDP43 rescue -9% and CCT modulator 2.
For CCS(=O)(=O)N1CCC(C(=O)Nc2cccc(F)c2)CC1 the results were aSyn yeast inh 1%, pAkt inh inactive, Mito fusion yeast 0%, Anesthetic bind -12%, TDP43 rescue 11% and CCT modulator -54*.
`Cc1cccc(Oc2ncnc(N)c2[N+](=O)[O-])c1` gave aSyn yeast inh 10%, pAkt inh inactive, Mito fusion yeast -4%, Anesthetic bind -8%, TDP43 rescue inconclusive and CCT modulator 1.
`Cc1nc(-c2ccc(F)cc2)sc1CCNC(=O)c1ccc(OC(C)C)cc1` gave Anesthetic bind -12% and TDP43 rescue 16µM*.
`COCc1c(C(=O)N2CCN(S(=O)(=O)c3ccccc3Cl)CC2)oc2ccccc12` gave aSyn yeast inh 4%, pAkt inh inactive, Mito fusion yeast 11%, TDP43 rescue 11µM* and CCT modulator 0.
`COc1ccc(SCC(CC(C)C)N2CCN(CCc3ccccc3)CCC2=O)cc1` (centres undefined) gave Anesthetic bind -8%.
Screening CCOC(=O)CC1=NS(=O)(=O)c2ccccc2N1 returned aSyn yeast inh -5%, pAkt inh -106%*, Mito fusion yeast 0%, Anesthetic bind -7%, TDP43 rescue -15% and CCT modulator 3.
Screening CCSc1nc(N)nc(-c2cccs2)c1C#N returned aSyn yeast inh -18%, pAkt inh inactive, Mito fusion yeast -2%, Anesthetic bind 6%, TDP43 rescue 22µM* and CCT modulator 0.
For CCn1c(C(=O)Nc2cc(C)cc(C)c2)cc2sc(Cl)cc21 the results were Anesthetic bind 47% and TDP43 rescue 16%.
For O=[N+]([O-])c1ccccc1/C=N/n1c(C2CCCCC2)n[nH]c1=S the results were aSyn yeast inh 3%, pAkt inh inactive, Mito fusion yeast 13%, Anesthetic bind inconclusive, TDP43 rescue 32µM* and CCT modulator -3.
CCCCCCCCCCCC was read as Anesthetic bind -10%.
`CCCCOC(=O)CCc1nc2ccccc2[nH]c1=O` gave aSyn yeast inh 0%, pAkt inh inactive, Mito fusion yeast 2%, Anesthetic bind -17%, TDP43 rescue inconclusive and CCT modulator -2.
For COc1ccc([N+](=O)[O-])cc1NC(=O)C(C)OC(=O)/C=C/c1ccco1 (centres undefined) the results were aSyn yeast inh -10%, pAkt inh inactive, Mito fusion yeast 14%, Anesthetic bind -19%, TDP43 rescue 25µM* and CCT modulator -1.
Screening COc1ccc(N/C(C)=C/C(=O)c2ccccc2)cc1 returned aSyn yeast inh -4%, pAkt inh inactive, Mito fusion yeast 0%, Anesthetic bind -6%, TDP43 rescue 17% and CCT modulator -1.
Screening CC1CCc2c(sc3nnn(CC(=O)Nc4cccc(C(F)(F)F)c4)c(=O)c23)C1 (centres undefined) returned Anesthetic bind -10% and TDP43 rescue -13%.
For CC1CCN(C(=O)CCNS(=O)(=O)c2ccc(Br)cc2)CC1 the results were aSyn yeast inh 3.5µM*, pAkt inh inactive, Mito fusion yeast inconclusive, TDP43 rescue -11% and CCT modulator -2.
For CCOc1ccc(NC(=O)c2nc(S(=O)(=O)Cc3ccc(F)cc3)ncc2Cl)cc1 the results were aSyn yeast inh 4%.
CCOC(=O)N1C(=O)[C@](c2ccc(Cl)cc2)(C(C)C)N1C(=O)OCC was read as aSyn yeast inh -16%, pAkt inh inactive, Mito fusion yeast 3%, Anesthetic bind -1%, TDP43 rescue 16µM* and CCT modulator -3.
For CC(=O)Nc1cc(C(=O)NCc2ccc(C)cc2)ccc1Sc1ccc(C)cc1 the results were Anesthetic bind -4% and TDP43 rescue 20µM*.
Screening Cc1sc2ncnc(N(C)Cc3cccs3)c2c1C returned aSyn yeast inh 12%, pAkt inh inactive, Mito fusion yeast 6%, Anesthetic bind -17%, TDP43 rescue 13µM* and CCT modulator -3.
`CCOc1cc(C)c(Cl)cc1S(=O)(=O)N1CCCC1` gave aSyn yeast inh 4%, pAkt inh -119%*, Mito fusion yeast 1%, Anesthetic bind -10%, TDP43 rescue 17% and CCT modulator 1.
For Cc1ccc(Nc2c(-c3ccc(C)s3)nc3cccc(C)n23)cc1 the results were aSyn yeast inh -34%.
CN1OC2C(=O)N(c3ccccc3)C(=O)C2C1c1ccc(F)cc1 (centres undefined) was read as aSyn yeast inh -3%, pAkt inh inactive, Mito fusion yeast -4%, Anesthetic bind 32µM*, TDP43 rescue -10% and CCT modulator -1.
For CCOc1ccccc1/C=N/OCC(=O)NCc1ccc(F)cc1 the results were aSyn yeast inh 2%, pAkt inh inactive, Mito fusion yeast 8%, Anesthetic bind -16%, TDP43 rescue 22µM* and CCT modulator 3.
Cc1nnc(SCc2nnc(-c3cccs3)o2)n1Cc1ccccc1 was read as aSyn yeast inh 12%, pAkt inh inactive, Mito fusion yeast -5%, Anesthetic bind -8%, TDP43 rescue 15% and CCT modulator -8.
